Assay results: PubChem BioAssay AID1159580 (chemical genetic matrix, 2015)
Screen size: about 5,500 compounds; about 2,000 (36%) were called active. Not shown: some 18% with an inconclusive outcome. Cut-off read from the data, not from the text of the source: active = normalized growth mostly below about 0.91 (no sharp cut-off); inconclusive = no clear call, values can overlap the other calls; inactive = mostly above about 0.92. The list shows a part of the results.

Assay: chemical genetic growth profiling, strain panel (AID 1159580);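 note: tested at 20 µM; growth read once vehicle control cultures reached saturation at 30 °C; 1 = growth at the plate median or of vehicle wells; lower values mean less growth of the strain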
Details: S. cerevisiae deletion strains, growth OD

Measured: normalized growth

C[C@H]1[C@H](C)CC[C@]2(C(=O)O)CC[C@]3(C)C(=CCC4[C@@]5(C)C[C@@H](O)[C@H](O)[C@@](C)(CO)C5CC[C@]43C)[C@H]12 (stereo not given in full)
inactive: locus YAL021C, strain ccr4, hits give low values 0.993 | locus YAL026C, strain drs2, hits give low values 1.04 | locus YAL030W, strain snc1, hits give low values 1.02 | locus YBL061C, strain skt5, hits give low values 1.01 | locus YBR009C, strain hhf1, hits give low values 1.01 | locus YBR023C, strain chs3, hits give low values 0.995 | locus YBR171W, strain sec66, hits give low values 1.04 | locus YBR231C, strain swc5, hits give low values 1.03 | locus YBR279W, strain paf1, hits give low values 1.01 | locus YCL011C, strain gbp2, hits give low values 1.02 | locus YCL016C, strain dcc1, hits give low values 1.01 | locus YCL061C, strain MRC1, hits give low values 1.02 | locus YCL069W, strain vba3, hits give low values 1.03 | locus YCR088W, strain abp1, hits give low values 1.03 | locus YDL005C, strain med2, hits give low values 1.03 | locus YDL040C, strain nat1, hits give low values 1.02 | locus YDR001C, strain nth1, hits give low values 1.03 | locus YDR069C, strain doa4, hits give low values 1.02 | locus YDR137W, strain rgp1, hits give low values 0.982 | locus YDR159W, strain sac3, hits give low values 0.983 | locus YDR195W, strain ref2 0.945 | locus YDR297W, strain sur2, hits give low values 1.02 | locus YDR334W, strain swr1, hits give low values 1.04 | locus YDR335W, strain msn5, hits give low values 1.02 | locus YDR392W, strain spt3, hits give low values 0.931 | locus YEL003W, strain gim4, hits give low values 1.02 | locus YEL037C, strain rad23, hits give low values 1.03 | locus YEL061C, strain CIN8 (second series), hits give low values 1.03 | locus YER015W, strain faa2, hits give low values 1.02 | locus YER016W, strain bim1, hits give low values 1.02 | locus YER111C, strain swi4, hits give low values 1.03 | locus YER155C, strain BEM2 (second series), hits give low values 1 | locus YFR010W, strain ubp6, hits give low values 1.04 | locus YGL167C, strain pmr1, hits give low values 1.03 | locus YGL173C, strain kem1, hits give low values 1.03 | locus YGL227W, strain vid30, hits give low values 1.04 | locus YGL240W, strain doc1, hits give low values 0.988 | locus YGL253W, strain hxk2, hits give low values 1.03 | locus YHR013C, strain ard1, hits give low values 1.03 | locus YHR027C, strain rpn1, hits give low values 1.02 | locus YHR030C, strain SLT2, hits give low values 0.949 | locus YHR079C, strain IRE1, hits give low values 0.937 | locus YHR142W, strain chs7, hits give low values 0.996 | locus YJL092W, strain hpr5, hits give low values 1.04 | locus YJL095W, strain BCK1 (second series), hits give low values 1.02 | locus YJL095W, strain BCK1, hits give low values 0.911 | locus YJL115W, strain asf1, hits give low values 1.02 | locus YJL129C, strain trk1, hits give low values 1 | locus YJL154C, strain vps35, hits give low values 1.03 | locus YJL164C, strain tpk1, hits give low values 0.993 | locus YJL166W, strain qcr8, hits give low values 0.996 | locus YJL187C, strain SWE1, hits give low values 1.02 | locus YJR066W, strain TOR1, hits give low values 0.939 | locus YKL160W, strain elf1, hits give low values 0.975 | locus YKR026C, strain gcn3, hits give low values 1.03 | locus YKR091W, strain srl3, hits give low values 1.02 | locus YLL001W, strain dnm1, hits give low values 1 | locus YLL026W, hits give low values 1.01 | locus YLL041C, strain sdh2, hits give low values 1.02 | locus YLR027C, strain aat2, hits give low values 1.01 | locus YLR221C, strain rsa3, hits give low values 0.982 | locus YLR258W, strain gsy2, hits give low values 1.01 | locus YLR262C, strain YPT6 (second series), hits give low values 0.975 | locus YLR320W, strain mms22, hits give low values 1.02 | locus YLR342W, strain FKS1, hits give low values 1.04 | locus YLR357W, strain rsc2, hits give low values 1.05 | locus YLR370C, strain arc18, hits give low values 1.03 | locus YLR384C, strain iki3, hits give low values 1.03 | locus YML120C, strain ndi1, hits give low values 0.978 | locus YMR058W, strain fet3, hits give low values 1.03 | locus YMR125W, strain sto1, hits give low values 1.05 | locus YMR129W, hits give low values 1.04 | locus YMR205C, strain PFK2, hits give low values 1.01 | locus YMR231W, strain pep5, hits give low values 1.03 | locus YNL071W, strain lat1, hits give low values 1.02 | locus YNL183C, strain NPR1, hits give low values 0.894 | locus YNL209W, strain ssb2, hits give low values 1.03 | locus YNL248C, strain rpa49, hits give low values 1.03 | locus YNL322C, strain KRE1 (second series), hits give low values 1.03 | locus YNR049C, strain mso1, hits give low values 1.03 | locus YOR001W, strain rrp6, hits give low values 0.973 | locus YOR070C, strain gyp1, hits give low values 1.01 | locus YOR080W, strain dia2, hits give low values 1.03 | locus YOR083W, strain WHI5, hits give low values 0.984 | locus YOR106W, strain vam3, hits give low values 0.981 | locus YOR231W, strain MKK1, hits give low values 0.973 | locus YOR265W, strain rbl2, hits give low values 1.02 | locus YOR270C, strain vph1, hits give low values 1.03 | locus YOR290C, strain snf2, hits give low values 0.968 | locus YPL051W, strain arl3, hits give low values 0.974 | locus YPL078C, strain atp4, hits give low values 1 | locus YPL106C, strain sse1, hits give low values 1.01 | locus YPL240C, strain hsp82, hits give low values 1.03 | locus YPL256C, strain CLN2, hits give low values 0.963
active: locus YLR113W, strain HOG1, hits give low values 0.721
